Reference: PubChem BioAssay (NCI)
This is part of a sample that, as a whole, favours compounds with a hit. Of some 83,000 tested, about 20% had one in any assay.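 Plates (96-well) were seeded with cells, treated with compound at one concentration, and incubated for 48 hours before percent growth was determined.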 Values without a mark were called inactive. The source made the active and inactive calls. How the source made its calls: active means growth percent below 10; inactive means the rest.

How the values were obtained:
Assay in all cases: NCI-60 one-dose screen, 48 h (100 = growth as untreated, 0 = no growth, -100 = all killed)
Settings in all cases: 10 µM unless noted
[1] = tested on: T-47D breast
[2] = tested on: BT-549 breast
[3] = tested on: MDA-MB-435 melanoma
[4] = tested on: SW-620 colon
[5] = tested on: MCF7 breast
[6] = tested on: HCT-116 colon
[7] = tested on: HCC-2998 colon
[8] = tested on: KM12 colon

Row | Structure (SMILES) | growth [1] | growth [2] | growth [3] | growth [4] | growth [5] | growth [6] | growth [7] | growth [8]
1 | Clc1ccc(-c2cn(-c3ccccc3)c(-c3ccccc3)n2)cc1 | 56.7% | 62.9% | 87.7% | 66.7% | 9.74% (active) | 27.2% | 97.6% | 53.6%
2 | CCOC(=O)C(O)C(O)(c1ccccc1)c1ccccc1 (centres undefined) | 93.6% | 103% | 111% | 109% | 93.5% | 105% | 99.9% | 101%
3 | CNC=O | 98.3% | 168% | 96.9% | 93.5% | 99.3% | 95.8% | 174% | 95.5%
4 | CCOC(=O)c1sc2ccc(NCc3nc[nH]c3C)cc2c1NC(=O)c1cc(OC)c(OC)c(OC)c1 | 76.2% | 94.8% | 71.7% | 79.8% | 62.6% | 55.4% | 106% | 93.7%
5 | CCN(CC)CCCC(C)NCc1ccccc1 (centres undefined) | 105% | 85.2% | 100% | 105% | 93.8% | 90.8% | 99.5% | 96.9%
6 | Nc1ccc(CCCCc2ccccc2)c(Cl)c1 | 89.9% | 91.9% | 99.1% | 92.3% | 98.6% | 92.6% | 113% | 101%
7 | COc1cc2c(c(OC)c1OC)C(=O)/C(=C/c1cc(C)c(O)c(C)c1)S2 | 47.6% | 56.9% | -37.2% (active) | 39.3% | 21.7% | 33.2% | 46.4% | 20.9%
8 | Nc1nc(N)c(-c2ccc(Cl)cc2)c(/C=C/c2ccc([N+](=O)[O-])cc2)n1 | 84.7% | 92.3% | 41.9% | 26.4% | 82.2% | 48.9% | 77.6% | 83.1%
9 | COc1cc(-c2ncn(/C=C\c3nnco3)n2)cc(C(F)(F)F)c1 | 28.9% | -13.8% (active) | 2.34% (active) | 14.6% | 8.23% (active) | 3.16% (active) | 7.01% (active) | 10.7%
10 | COc1cc2cc(Oc3ccc(NC(=O)Nc4cc(C(F)(F)F)cc(C(F)(F)F)c4)cc3)c(C)nc2cc1OCCN1CCCCC1 | -39.7% (active) | 94.3% | -94.4% (active) | -84.4% (active) | -84.8% (active) | -76.8% (active) | -94.5% (active) | -78.5% (active)
11 | COc1ccc(/C=C(\C#N)n2nnc3ccccc32)cc1 | 50.1% | 21.6% | -40.1% (active) | 12.8% | 9.96% (active) | 4.97% (active) | -2.35% (active) | 1.79% (active)
12 | O=C1CSC(c2ccccc2)N1c1ccccc1 (centres undefined) | 103% | 103% | 108% | 94.5% | 96.6% | 99.9% | 115% | 98.4%
13 | O=C1C2=C(CCN(Cc3ccccc3)C2)N2CCN=C2N1Cc1ccc(F)cc1F | 33.4% | 34.6% | 32.3% | 40.9% | 30.1% | 23.3% | 34.3% | 44.7%
14 | COc1cc(C(=O)Nc2cc(O)c(CC=C(C)C)c(O)c2)cc2c1O[C@]1(C)CC[C@@H](O)C(C)(C)[C@H]1C2 | 3.79% (active) | 29.6% | 24.9% | 7.03% (active) | 6.62% (active) | 13.2% | 7.4% (active) | 18.2%
15 | O=C1CSC(c2ccc(O)cc2)N1c1nnc(Cn2cnnc2)o1 (centres undefined) | 92.3% | 55.8% | -1.5% (active) | 67.4% | 84% | 93% | 112% | 49.9%
16 | NS(=O)(=O)c1cn(-c2ncnc3nc[nH]c23)ccc1=O | 76.7% | 109% | 103% | 95.1% | 104% | 94.5% | 107% | 92.9%
17 | C[C@@H]1CC[C@@H]2[C@@H]1[C@H](OC(=O)/C=C/c1ccccc1)[C@]1(CCCOCCOCCOCCOC(=O)CCCC[C@@H]3SC[C@@H]4NC(=O)N[C@@H]43)C[C@@H](OC(=O)CO)[C@@]2(C)O1 | 92.4% | 99.4% | 99.7% | 102% | 102% | 92.7% | 104% | 102%
18 | O=C1Nc2ccccc2SC1c1ccccc1Cl (centres undefined) | 92.9% | 82.9% | -12.6% (active) | 75.5% | 119% | 105% | 124% | 53.7%
19 | O=C1c2cccc3c(-c4ccc(-c5nc6c7ccccc7c7ccccc7c6[nH]5)cc4)ccc(c23)C(=O)N1CCN1CCNCC1 | 67.5% | 95.4% | 100% | 25.2% | -6.7% (active) | -12.3% (active) | 85.5% | 21.6%
20 | CCOC(=O)c1c2c(c(C)n1C)-c1nn(Cc3ccc(OC)cc3)cc1CC2 | 64.4% | 271% | 100% | 96.9% | 99.3% | 84.4% | 109% | 92.4%
21 | O=S(=O)(NCCNc1cc(-c2c(-c3cccc(O)c3)nc3sccn23)ccn1)c1ccc(Br)cc1 | 23.8% | 55.2% | 26.1% | 76.8% | 37.4% | 47.9% | 95.3% | 51.3%
22 | Cc1nc(-c2ccccc2)cc2c(O)c(C(=O)N/N=C/c3ccc(N(C)C)cc3)[nH]c(=O)c12 | 76.5% | 103% | 86.8% | 75% | 64.1% | 57.6% | 95.2% | 82.3%
23 | O[C@H]1CO[C@H]2[C@@H]1OC[C@@H]2Oc1ccc(Nc2nc(Nc3ccc(F)c(Cl)c3)ncc2F)cc1Cl | 110% | 105% | 93.1% | 98.2% | 88.3% | 105% | 101% | 108%
24 | C=C(C=O)[C@@H]1CC=C(C=O)CC1 | -27.7% (active) | -18.9% (active) | -31.4% (active) | -25.7% (active) | -17.3% (active) | 5.92% (active) | -30% (active) | -36.6% (active)
25 | COc1ccc(-n2sc(=O)n(Cc3ccc(COC(=O)C(C)c4ccc(CC(C)C)cc4)cc3)c2=O)cc1 (centres undefined) | 10.6% | 52.8% | 22% | -12.5% (active) | 17.8% | -31.9% (active) | 83.9% | 85.8%
26 | Cc1cc(=O)[nH]c(N/N=C/c2cc(Br)ccc2O)n1 | 25% | 17.2% | 47.3% | 40.3% | 1.32% (active) | 5.04% (active) | 32.5% | 34.6%
27 | O=[N+]([O-])c1ccc2[nH]cc(-c3c4ccsc4cc4[nH]c5ccc([N+](=O)[O-])cc5c34)c2c1 | 7.11% (active) | 24.7% | -27.6% (active) | 25% | 9.14% (active) | 2.78% (active) | 7.3% (active) | 3.79% (active)
28 | O=C1NC(=S)S/C1=C\N1N=C(c2ccc(Cl)cc2)CC1c1ccc(F)cc1 (centres undefined) | 72.2% | 100% | 97.2% | 92.1% | 71.9% | 81.9% | 100% | 87.4%
